TWEAK Fn14 block = TWEAK-Fn14 signaling inhibition | TWEAK-stimulated Fn14 reporter cells, luciferase luminescence, 8 h | inhibition, % at 10 µM | 2% of 360,000 active | AID 1159606; in the data active = inhibition above about 50%
Peg3 prom inh = inhibitors of Peg3 promoter | HeLa PEG-Prom luciferase reporter, luminescence, overnight | inhibition, % at 20 µM | 1.7% of 360,000 active | AID 588405;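 active = inhibition of at least 50% at 20 µM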
MITF TRPM1 inh = reduces MITF-dependent TRPM1 promoter luciferase signal; 0.83% of 330,000 active; inhibition, % at 12.5 µM; SK-MEL-5 TRPM1 promoter luciferase, 24 h;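 active = mean inhibition across replicates of 60% or more, whatever share of single replicates reaches that level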
Shn3 inh set2 = reduces Shn3 3'UTR luciferase signal in osteoblasts | inhibition, % at 12.5 µM | AID 588674 | Clone20 osteoblast Shn3 3'UTR firefly luciferase, 24 h | 0.52% of 360,000 active;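 active = mean inhibition of at least 75% with every replicate also reaching 75%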
EBV LMP1 NFkB = Epstein-Barr LMP1 NF-kappaB reporter inhibition; LMP1-induced NF-kappaB luciferase reporter cells, luminescence; inhibition, % at 12.5 µM; 0.69% of 350,000 active; in the data active = inhibition above about 41%
TROY NFkB inh = blocks TROY-dependent signaling in reporter cells; inhibition, % at 10 µM; 0.98% of 360,000 active; Q293 LMP1-TROYcd NF-kB luciferase reporter, 4 h;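 active = compounds whose plate-normalised and pattern-corrected inhibition of the luciferase reporter signal at the single screening dose is 50% or more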
Of the large screens only hits and unclear results are named; the others gave an inactive call. Shown are actives, neighbours in structure and some others; about 4.1% of the full set was active somewhere.

O=C(Nc1cccc(C(F)(F)F)c1)C1CCN(S(=O)(=O)c2cccnc2)CC1	none
CC1=CC(=O)c2ccccc2C1=O	none
O=C(O)CCn1cc(/C=C/C(=O)c2ccc(Cl)cc2)c(-c2ccc(Br)cc2)n1	TWEAK Fn14 block 60
O=C(Nc1cccc(NC(=O)c2cccs2)c1)c1ccc([N+](=O)[O-])o1	Peg3 prom inh 55, MITF TRPM1 inh 98
COc1ccc(OCC(=O)N(Cc2ccco2)C2CCS(=O)(=O)C2)cc1 (centres undefined)	none (no result: MITF TRPM1 inh, Shn3 inh set2, EBV LMP1 NFkB)
Cc1c(Cl)cccc1NC(=S)NNc1ncc(C(F)(F)F)cc1Cl	Peg3 prom inh 54
CCCCNc1c(-c2ccc(OC)c(SC3CCCCC3)c2)nc2cc(C)ccn12	Peg3 prom inh 56.2
CC(C)C(NC(=O)c1c(F)cccc1F)C(=O)NCc1ccc(S(=O)(=O)N2CCOCC2)cc1 (centres undefined)	none
O=C(c1ccc(S(=O)(=O)c2ccccc2Cl)c([N+](=O)[O-])c1)N1CCN(Cc2ccccc2)CC1	TWEAK Fn14 block 74, MITF TRPM1 inh 76
CC(C)C[C@@H]1NC(=O)[C@H](Cc2ccccc2)N(C)C(=O)[C@H](C)NC(=O)c2ccccc2NC(=O)[C@H](Cc2ccc(O)cc2)N(C)C1=O	Peg3 prom inh 51.9
CC(=NNC(=S)N1CC2CCC(CC2)C1)c1ccncn1	Peg3 prom inh 99.7, MITF TRPM1 inh 77.5, Shn3 inh set2 88.4
O=C(CC(=O)Nc1ccc(Cl)cc1)N/N=C\c1cccc(F)c1	none
COc1ccc(-c2cc(C(=O)OCC(=O)NC3CC3)c3ccccc3n2)cc1	none
Cc1sc2ncnc(N3CCCCC3)c2c1C	none
NC(=S)NN=Cc1nccc2c(C(F)(F)F)cccc12	EBV LMP1 NFkB 62.1 (no result: MITF TRPM1 inh)
N#CC1=C(SCC(=O)Nc2ccc(C(=O)O)cc2)NC(=O)CC1c1ccco1 (centres undefined)	TWEAK Fn14 block 97.9
COc1ccc(CN(C(=O)c2ccco2)c2ccc(Br)cc2)cc1OC	none
CCOc1ccc(NC(=O)c2ccc3c(=O)n(-c4ccc(OC)cc4OC)c(=S)[nH]c3c2)cc1	none
Cc1cc(OC(C)C(=O)N(Cc2ccco2)C2CCS(=O)(=O)C2)cc(C)c1Cl (centres undefined)	none
CCC(C)(C)NC(=O)CN(C(=O)c1snc(C(N)=O)c1N)c1ccc2c(c1)OCCO2	none
COCCn1c(SCC(=O)c2ccc3c(c2)OCCO3)nnc1-c1ccoc1C	none
COc1ccc(NC2CCCN(C(=O)CN3C(=O)c4ccccc4C3=O)C2)cc1OC (centres undefined)	none
CCN(CC)C(=O)[C@H]1C[C@H](CC(=O)NCCCN(C)C)C(=O)N2CCc3c([nH]c4ccc(Cl)cc34)[C@]12C	none
CCN(CC)c1ccc(CNc2nc3ccccc3n2CCN2CCCCC2)cc1	Shn3 inh set2 92.4
Cc1ccc(NC(=O)C2CC(=O)N(Cc3ccccc3)C2)cc1S(=O)(=O)N1CCCCCC1 (centres undefined)	TWEAK Fn14 block 87.8, TROY NFkB inh 60.6
COc1ccc(C(=O)Nc2nc(-c3cccs3)cs2)cc1	none
CCN(Cc1ccc2c(c1)OCO2)C(=O)CSc1nc(C)nc2sc(C)c(C)c12	TROY NFkB inh 57.0
CC(C)CC(N)c1csc(Nc2cc(Oc3ccccc3)ncn2)n1 (centres undefined)	Peg3 prom inh 63.2 (no result: MITF TRPM1 inh, EBV LMP1 NFkB)
Cc1ccc(NC(=O)CSC2=C(C#N)C(c3ccco3)C3=C(CCCC3=O)N2)cc1 (centres undefined)	none
CC(=NNC(=S)Nc1ccccc1)c1ccccn1	EBV LMP1 NFkB 72 (no result: MITF TRPM1 inh)
CCC(C)(C)NC(=O)CN(C(=O)CCC(=O)Nc1nccs1)c1ccccc1C	none
Cc1cccc2sc(N(CCCN(C)C)C(=O)c3sc4ccccc4c3Cl)nc12	none
O=C(CCN1CCN(Cc2ccccc2)CC1)Nc1cccc(Br)c1	none
COc1cccc2c1C(=O)C=C(C)C2=O	MITF TRPM1 inh inconclusive
CN1CCCC(CC2c3ccccc3Sc3ccccc32)C1 (centres undefined)	Peg3 prom inh 60.3
CC(OC(=O)c1ccc([N+](=O)[O-])s1)C(=O)NC1CCCCC1C (centres undefined)	MITF TRPM1 inh 78
C=C1C(=O)[C@]23C[C@H]1CCC2[C@]1(C)C(=O)CC[C@@](C)(C(=O)O)C1C[C@@H]3O (some centres undefined)	TWEAK Fn14 block 72, Peg3 prom inh 61 (no result: MITF TRPM1 inh, EBV LMP1 NFkB)
